Laboratory results from the supplement of paper PMC7156485.
Several values for one entry are separate records, joined by “and”; a condition that tells them apart may be missing. Identical values can stand only once. ± gives the standard deviation of the averaged measurements.

Columns and labels:
Settings in all cases: concentration: 10 µM; 24 h
HCC1569 [1] = assay: cell number relative to DMSO (% of DMSO); higher = more cells (less growth inhibition / toxicity)
Procedure, shortened: (§1)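 Compounds were applied at 10 µM for 24 h at 37 °C, in triplicate, to HCC1569 and TDF cells. The cells were then fixed and stained for H1.0, and nuclei were counterstained with DAPI. Nuclear H1.0 intensity or cell number is reported relative to the plate control as a percent, taking the median of replicates. Smoothing for positional effects was applied to HCC1569 values only.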

TDF [2] = assay: as above
Procedure, shortened: as §1

TDF [3] = assay: H1.0 immunofluorescence intensity relative to DMSO (% of DMSO); higher = stronger H1.0 induction, active = 120 or more
Procedure, shortened: as §1

HCC1569 [4] = assay: H1.0 immunofluorescence intensity relative to DMSO (% of DMSO); higher = stronger H1.0 induction, active = 140 or more
Procedure, shortened: as §1
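For H1.0 immunofluorescence intensity relative to DMSO in this document: TDF is a line of transformed human dermal fibroblasts of mesenchymal origin.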
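For cell number relative to DMSO in this document: TDF denotes transformed human dermal fibroblasts of mesenchymal origin.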

| SMILES | cell number (HCC1569 [1]) | cell number (TDF [2]) | H1.0 immunofluorescence intensity (TDF [3]) | H1.0 immunofluorescence intensity (HCC1569 [4]) |
| --- | --- | --- | --- | --- |
| CCC=CCC(C=CC=CCC=CCC=CCCCC(=O)O)OO (stereo not drawn) | 101 | 92.8 | 92.7 (inactive) | 102 (inactive) |
| CNC(=O)Oc1ccc2c(c1)C1(C)CCN(C)C1N2C.CNC(=O)Oc1ccc2c(c1)C1(C)CCN(C)C1N2C.O=S(=O)(O)O (stereo not drawn) [Physostigmine sulfate] | 97.1 | 102 | 90.4 (inactive) | 106 (inactive) |
| CN1CC(NS(=O)(=O)N(C)C)CC2c3cccc4c3c(cn4C)CC21 (stereo not drawn) [Mesulergine] | 100 | 103 | 93.4 (inactive) | 120 (inactive) |
| C[N+]1(C)C2CCC1CC(OC(=O)C(CO)c1ccccc1)C2.[Br-] (stereo not drawn) [Atropine methyl bromide] | 102 | 105 | 91.2 (inactive) | 93.9 (inactive) |
| NC(=O)COc1c(F)cc(SCCNS(=O)(=O)c2ccccc2)cc1F | 106 | 102 | 93.5 (inactive) | 106 (inactive) |
| CC1OC(OC2CC(O)C3(CO)C4C(O)CC5(C)C(C6=CC(=O)OC6)CCC5(O)C4CCC3(O)C2)C(O)C(O)C1O (single isomer, unassigned; (-)) [(-)-Ouabain] | 49.5 ± 1.9 | 42.1 ± 1.4 | 119 (inactive) | 130 (inactive) |
| CC12CCC3C(CCC4CC(O)CCC43C)C1CCC2=O (stereo not drawn) [Androsterone] | 95 | 113 | 91.7 (inactive) | 107 (inactive) |
| CCCN(CCC)C(=O)Cc1c(-c2ccc(Cl)cc2)nc2ccc(Cl)cn12 | 87.6 | 93.7 | 100 (inactive) | 115 (inactive) |
| O=C(O)C=CC(=O)O.O=[N+]([O-])c1ccc2nc(N3CCNCC3)ccc2c1 [Quipazine, 6-nitro-, maleate] | 96.6 | 95.5 | 95.2 (inactive) | 107 (inactive) |
| Br.CCC1CN2CCc3cc(OC)c(OC)cc3C2CC1CC1NCCc2cc(O)c(OC)cc21 (stereo not drawn) | 59.6 | 21.4 | 135 (active) | 104 (inactive) |
| CC1=NN=C(c2ccc(N)cc2)c2cc3c(cc2C1)OCO3.Cl | 97.4 | 95.2 | 106 (inactive) | 104 (inactive) |
| CC(=O)OC1CC2CCC3C(CCC4(C)C3CC([N+]3(C)CCCCC3)C4OC(C)=O)C2(C)CC1[N+]1(C)CCCCC1.[Br-].[Br-] (stereo not drawn) [Pancuronium.2Br] | 100 | 92 | 93.9 (inactive) | 102 (inactive) |
| O=C1CCCC2C3CCCN4CCCC(CN12)C34 (stereo not drawn) [Matrine] | 100 | 94.7 | 99.3 (inactive) | 94.6 (inactive) |
| CCCC(=O)OCC[N+](C)(C)C [Butyrylcholine] | 101 | 104 | 92.9 (inactive) | 111 (inactive) |
| CC(O)=C(C#N)C(=O)Nc1cc(Br)ccc1Br | 100 and 108 | 99.5 and 103 | 99 (inactive) and 97.5 (inactive) | 111 (inactive) and 98.6 (inactive) |
| O=C(O)C(=O)c1cn(Cc2ccccc2)c2ccc(-c3ccc(OC(F)(F)F)cc3)cc12 | 99.9 | 106 | 94 (inactive) | 99.4 (inactive) |
| Cl.OC1CCCCC1N1CCC(c2ccccc2)CC1 (stereo not drawn) [Vesamicol hydrochloride] | 99 | 104 | 94.2 (inactive) | 106 (inactive) |
| COc1cc2c(cc1OC)[C@H]1CC(=O)[C@H](CC(C)C)CN1CC2 | 106 | 102 | 88 (inactive) | 96.4 (inactive) |
| CNC(=O)Oc1ccc2c(c1)C1(C)CCN(C)C1N2C (stereo not drawn) [Physostigmine] | 104 | 104 | 102 (inactive) | 94.1 (inactive) |
| c1ccc2c(c1)[nH]c1cnccc12 [Norharmane] | 100 | 106 | 97.6 (inactive) | 92 (inactive) |
| COC1=CC(=O)OC(C=Cc2ccccc2)C1 (racemic) | 104 | 92 | 95.5 (inactive) | 83 (inactive) |

| SMILES | cell number (HCC1569 [1]) | cell number (TDF [2]) | H1.0 immunofluorescence intensity (TDF [3]) | H1.0 immunofluorescence intensity (HCC1569 [4]) |
| --- | --- | --- | --- | --- |
| Cl.O=C1CCC2(O)C3Cc4ccc(O)c5c4C2(CCN3CC2CC2)C1O5 (stereo not drawn) [Naltrexone hydrochloride] | 103 | 115 | 90.8 (inactive) | 96 (inactive) |
| CNC1CC(c2ccc(Cl)c(Cl)c2)c2ccccc21.Cl (stereo not drawn) [Indatraline hydrochloride] | 84.1 | 85.9 | 110 (inactive) | 133 (inactive) |
| CC(CCc1ccccc1)NC(C)C(O)c1ccc(O)cc1.Cl (stereo not drawn) [Buphenine.HCl] | 101 | 104 | 90 (inactive) | 115 (inactive) |
| CN[C@@H]1Cc2cccc3[nH]c(=O)n(c23)C1.O=C(O)C=CC(=O)O | 101 | 105 | 92.5 (inactive) | 89.2 (inactive) |
| C=C1C(C)C2C(Cc3ccccc3)NC(=O)C23C(OC(C)=O)C=CC(C)(O)C(=O)C(C)CC=CC3C1O (stereo not drawn) [Cytochalasin D] | 69.1 | 45.1 | 212 (active) | 204 (active) |
| Cl.Cl.Clc1ccc(N2CC3CCC(C2)N3)nn1 | 103 | 110 | 90.8 (inactive) | 95.7 (inactive) |
| COC1CC(CC2CCC(C)C(C(C)C(=O)[O-])O2)OC2(OC(C)(C3CCC(C)(C4OC(C5OC(O)(CO)C(C)CC5C)CC4C)O3)CC2C)C1C.[Na+] (stereo not drawn) [Nigericin] | 53.3 | 68.8 | 122 (active) | 183 (active) |
| CN1Cc2c(ccc3c2OCO3)C2C(O)Cc3cc4c(cc3C21)OCO4 (single isomer, unassigned; (+)) [(+)-Chelidonine] | 58 | 7.56 | 193 (active) | 148 (active) |
| C[N+]1(C)CCN(c2ccccc2)CC1.[I-] [1,1-Dimethyl-4-phenyl-piperazinium iodide] | 99 | 93 | 95.8 (inactive) | 109 (inactive) |
| Oc1ccc2c3c1OC1C(O)CCC4(O)C(C2)N(CC2CCC2)CCC314 (stereo not drawn) [Nalbuphine] | 105 | 105 | 89.2 (inactive) | 104 (inactive) |
| CCCCCC=CCC=CCC=CCC=CCCCC(=O)NCC(=O)O [N-Arachidonylglycine] | 108 | 98.1 | 95.7 (inactive) | 95.8 (inactive) |
| CCCN1CCCC(c2cccc(O)c2)C1.Cl (stereo not drawn) [S(-)-3PPP hydrochloride] | 99.1 | 110 | 94.8 (inactive) | 104 (inactive) |
| Br.CCCN(CCC)C1CCc2ccc(O)cc2C1 (stereo not drawn) [R-(+)-7-Hydroxy-DPAT hydrobromide] | 99.8 | 110 | 103 (inactive) | 101 (inactive) |
| NCC(CP(=O)(O)O)c1ccc(Cl)cc1 (stereo not drawn) [Phaclofen] | 106 | 100 | 95.8 (inactive) | 79.9 (inactive) |
| CCCn1c(C)c(C(=O)c2cccc3ccccc23)c2ccccc21 | 99.3 | 88.2 | 96.2 (inactive) | 100 (inactive) |
| NC(N)=NOCC[C@H](N)C(=O)O.O=S(=O)(O)O [L-Canavanine sulfate] | 101 | 81.3 | 107 (inactive) | 107 (inactive) |
| CCCN(CCC)C1CCc2ccc(O)cc2C1 (racemic) | 102 | 111 | 88.7 (inactive) | 95.4 (inactive) |
| CC(C)(C)c1cc(C=C(C#N)C#N)cc(Br)c1O | 99.2 | 99.1 | 110 (inactive) | 99.8 (inactive) |
| Cl.Oc1cc2c(cc1O)C1c3ccccc3CNC1CC2 (stereo not drawn) [Dihydrexidine hydrochloride] | 96.3 | 118 | 82.7 (inactive) | 103 (inactive) |
| CC(=O)C1CCC2C3CCC4CC(O)CCC4(C)C3CCC12C (stereo not drawn) [5alpha-Pregnan-3alpha-ol-20-one] | 98.3 | 107 | 90.5 (inactive) | 102 (inactive) |
| CC12CCC3C(CC=C4CC(O)CCC43C)C1CCC2=O (stereo not drawn) [Dehydroepiandrosterone] | 105 | 107 | 99.7 (inactive) | 93.6 (inactive) |
